Laboratory results from PubChem BioAssay (NCATS).
Records with an inconclusive call do not appear. Where a call stands in place of a potency, no number is given. Activity calls are given as the source filed them. Calls follow the shape of the dose curve; as a rule, active = well fitted inhibition curve with a large enough effect; inconclusive = small, poorly fitted or top-dose-only effect; inactive = flat fitted curve, though single readings scatter.
Potency is read from the fitted curve at half-maximal effect.

These molecules were tested on TAB165 (assay: qHTS profiling for inhibitors of Plasmodium falciparum proliferation (AID 504749; also: nearly all actives have a fitted effect of over 60% in size)). Settings: P. falciparum in erythrocytes, SYBR Green DNA, 72 h; series mostly up to 28.7 µM.
How it was run: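 Each compound contacts P. falciparum-infected red blood cells for 72 h at 37 C; lysis buffer (Tris, EDTA, saponin, Triton X, SYBR Green I) is added and fluorescence measured next morning; values normalized to controls.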
`CCCCCCCCCCCCCCCC(=O)OC[C@H](O)[C@H]1OC[C@@H](O)[C@@H]1O` was tested, and the Potency was “inactive”.
`CCCCC(=O)OCC(=O)[C@]1(O)Cc2c(O)c3c(c(O)c2[C@H](OC2CC(NC(=O)C(F)(F)F)C(O)C(C)O2)C1)C(=O)c1c(OC)cccc1C3=O` (some centres undefined) was tested, and the Potency was 2240 nM (active).
In the case of `C[C@H]1OC(OC2C(O)[C@@H](O)C(OC3C(O)[C@@H](O)C(O)O[C@@H]3CO)O[C@@H]2CO)[C@H](O)C(O)C1N[C@H]1C=C(CO)[C@@H](O)[C@H](O)C1O` (some centres undefined), the Potency is reported as “inactive”.
With `CCN(CC)CC(=O)Nc1c(C)cc(C)cc1C` the Potency was “inactive”.
`CC(=O)N[C@H]1[C@H](O[C@@H]2c3ccc(c(Cl)c3)Oc3cc4cc(c3O[C@@H]3O[C@H](CO)[C@@H](O)[C@H](O)C3C)Oc3ccc(cc3Cl)C[C@H]3NC(=O)[C@@H](N)c5ccc(O)c(c5)Oc5cc(O)cc(c5)[C@H](NC3=O)C(=O)N[C@H]4C(=O)N[C@H]3C(=O)N[C@@H]2C(=O)N[C@@H](C(=O)O)c2cc(O)cc(O[C@H]4O[C@H](CO)[C@@H](O)C(O)[C@@H]4O)c2-c2cc3ccc2O)O[C@H](CO)[C@@H](O)[C@@H]1O` (some centres undefined) was tested, and the Potency was “inactive”.
For `NC(=O)c1ncn(C2OC(CO)C(O)C2O)c1N` (centres undefined), the Potency was “inactive”.
`C[C@H]1[C@@H](OC(=O)CCC(=O)O)OC2OC3(C)CC[C@H]4[C@H](C)CC[C@@H]1[C@@]24OO3` (some centres undefined) was tested, and the Potency was 1.8 nM (active).
`CC1(Cn2ccnn2)[C@H](C(=O)O)N2C(=O)C[C@H]2S1(=O)=O` (some centres undefined) was tested, and the Potency was “inactive”.
With `CN(C)CC/C=C1\c2ccccc2COc2ccc(CC(=O)O)cc21` the Potency was “inactive”.
In the case of `OCCN1CC(O)C(O)C(O)C1CO` (centres undefined), the Potency is reported as “inactive”.
`COc1cc2c(cc1O)CCN[C@@]21CS[C@H]2c3c(OC(C)=O)c(C)c4c(c3C(COC1=O)N1C2C2c3c(cc(C)c(OC)c3O)CC([C@@H]1O)N2C)OCO4` (some centres undefined) was tested, and the Potency was 1 nM (active).
In the case of `CC(CCC(=O)O)C1CCC2C3C(=O)C[C@@H]4CC(=O)CC[C@@]4(C)C3CC(=O)[C@]12C` (some centres undefined), the Potency is reported as “inactive”.
With `C[n+]1c2cc(N)ccc2cc2ccc(N)cc21` the Potency was 398 nM (active).
In the case of `O=C(OC[C@@H]1O[C@@](O)(COC(=O)c2cccnc2)[C@H](OC(=O)c2cccnc2)[C@H]1OC(=O)c1cccnc1)c1cccnc1`, the Potency is reported as “inactive”.
With `O=[N+]([O-])O[C@H]1CO[C@H]2[C@@H]1OC[C@H]2O` the Potency was “inactive”.
`COc1cccc(OC)c1C(=O)NC1C(=O)N2C1SC(C)(C)C2C(=O)O` (centres undefined) was tested, and the Potency was “inactive”.
`NC[C@@H]1O[C@H](OC2[C@@H](CO)O[C@@H](OC3[C@H](O)[C@H](N)C[C@H](N)[C@H]3OC3O[C@H](CO)[C@@H](O)[C@H](O)[C@@H]3N)[C@H]2O)C(N)[C@H](O)[C@@H]1O` (some centres undefined) was tested, and the Potency was “inactive”.
With `Cc1ccc(S(=O)(=O)NC(=O)NC(C)Cc2ccccc2)cc1` (centres undefined) the Potency was “inactive”.
In the case of `OCCOC[C@H]1O[C@H](OCCO)[C@H](OCCO)[C@@H](OCCO)[C@@H]1OCCO` (tested in a mixture with another compound), the Potency is reported as “inactive”.
In the case of `C[S+](C)CC[C@H](N)C(=O)O`, the Potency is reported as “inactive”.
With `CC[C@@H]1/C=C(\C)C[C@H](C)C[C@H](OC)[C@H]2O[C@@](O)(C(=O)C(=O)N3CCCC[C@H]3C(=O)O[C@H](/C(C)=C/[C@@H]3CC[C@H](Cl)[C@H](OC)C3)[C@H](C)[C@@H](O)CC1=O)[C@H](C)C[C@@H]2OC` the Potency was “inactive”.
In the case of `NC(=O)C1CC2(NC(=O)NC2=O)c2cc(F)ccc2O1` (centres undefined), the Potency is reported as “inactive”.
With `CN1[C@@H]2CC[C@@H]1CC(OC(=O)[C@H](CO)c1ccccc1)C2` (some centres undefined) the Potency was “inactive”.
In the case of `CC[C@@]1(O)C[C@H](O[C@H]2C[C@@H](N(C)C)[C@@H](O[C@H]3C[C@@H](O)[C@@H](O[C@H]4CCC(=O)[C@@H](C)O4)[C@@H](C)O3)[C@@H](C)O2)c2c(cc3c(c2O)C(=O)c2c(O)cccc2C3=O)[C@H]1C(=O)OC`, the Potency is reported as 141 nM (active).
In the case of `CCCCCCCCCCCC(=O)OCC(O)C1OCC(O)C1O` (centres undefined), the Potency is reported as “inactive”.
`C/C1=C2/[N-]C(C(CC(N)=O)[C@@]2(C)CCC(=O)NCC(C)OP(=O)([O-])O[C@H]2[C@@H](O)[C@@H](n3cnc4cc(C)c(C)cc43)O[C@@H]2CO)[C@]2(C)N=C(/C(C)=C3N=C(/C=C4N=C1C(CCC(N)=O)C\4(C)C)[C@@H](CCC(N)=O)[C@]\3(C)CC(N)=O)[C@@H](CCC(N)=O)[C@]2(C)CC(N)=O.CC(=O)O.[Co]` (some centres undefined) was tested, and the Potency was “inactive”.
For `CC1(C)OC[C@@H]2O[C@@]3(C(=O)O)OC(C)(C)O[C@@H]3[C@@H]2O1`, the Potency was “inactive”.
With `Cc1ccccc1N1C(=O)c2cc(N)ccc2N/C1=C\F` the Potency was “inactive”.
In the case of `CCC(C(=O)O)C1OC(C(C)C(O)C(C)C(=O)C(CC)C2OC3(C=CC(O)C4(CCC(C)(C5CCC(O)(CC)C(C)O5)O4)O3)C(C)CC2C)C(C)CC1C` (centres undefined), the Potency is reported as 158 nM (active).
`O=C1C(I)=CC(=C(c2cc(I)c(O)c(I)c2)c2ccccc2C(=O)O)C=C1I` was tested, and the Potency was “inactive”.
For `NC(=O)NC(CCC(=O)O)C(=O)O` (centres undefined), the Potency was “inactive”.
With `COC1CC2CCC(C)[C@](O)(O2)C(=O)C(=O)N2CCCCC2C(=O)OC(C(C)CC2CCC(O)C(OC)C2)CC(=O)C(C)/C=C(/C)C(O)C(OC)C(=O)C(C)CC(C)C=CC=C/C=C\1C` (some centres undefined) the Potency was 1120 nM (active).
`CC(=O)OCC(=O)[C@@]1(O)CCC2C3C[C@H](C)C4=CC(=O)C=CC4(C)C3C(O)CC21C` (some centres undefined) was tested, and the Potency was “inactive”.
With `CN[C@H](C)CCC=C(C)C` the Potency was 251 nM (active).
With `CC1(C)C2CC[C@]1(C)[C@@H](O)C2` the Potency was “inactive”.
`OCC1O[C@H](Oc2ccc(O)cc2)C(O)C(O)C1O` (some centres undefined) was tested, and the Potency was “inactive”.
For `Nc1nc(F)nc2c1ncn2[C@@H]1O[C@H](CO)[C@@H](O)[C@H]1O`, the Potency was “inactive”.
With `CC1OC(OC2CCC3(C)C(CCC4C3CC(O)C3(C)C(C5=CC(=O)OC5)CCC43O)C2)CC(O)C1OC1CC(O)C(OC2CC(O)C(OC3OC(CO)C(O)C(O)C3O)C(C)O2)C(C)O1` (centres undefined) the Potency was “inactive”.
`CC1OC(OCC2OC(Oc3c(-c4ccc(OCCO)c(OCCO)c4)oc4cc(OCCO)cc(O)c4c3=O)C(O)C(O)C2O)[C@@H](O)C(O)C1O` (some centres undefined) was tested, and the Potency was “inactive”.
